Assay results published in PubChem BioAssay (NCATS).
Records with an inconclusive call do not appear. Activity calls are given as the source filed them. Calls come from the whole dose curve; as a rule, active = well fitted inhibition curve with a large enough effect; inconclusive = small, poorly fitted or top-dose-only effect; inactive = flat fitted curve, though single readings scatter. Where a SMILES comes first, the peptide text is derived from it. [ ]: non-standard residue; d: D form. ξ: configuration not given here. ξPhe(βξ-Me) = CC(c1ccccc1)C(N)C(=O)O; GABA = NCCCC(=O)O

target: Calcium and integrin-binding protein 1 (Homo sapiens) (UniProt Q99828); experiment: Primary qHTS for Identification of Calcium Integrin Binding Protein 1 (CIB1) Competitor (AID 1508620); details: CIB1-GST / FITC-alphaIIb peptide fluorescence polarization; series mostly up to 114 µM; activity change, negative = inhibition: at the top concentration;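 note: GST tagged CIB1 binding a fluorescein labelled alphaIIb integrin peptide tracer; top concentration of the series differs between compounds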
Sequence (Q99828 whole entry, looked up): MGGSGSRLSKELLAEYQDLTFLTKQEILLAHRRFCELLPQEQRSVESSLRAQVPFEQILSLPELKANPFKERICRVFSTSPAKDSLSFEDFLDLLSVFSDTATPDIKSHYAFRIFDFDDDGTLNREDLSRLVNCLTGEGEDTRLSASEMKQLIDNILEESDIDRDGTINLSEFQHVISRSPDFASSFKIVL
How it was run: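 Fluorescence polarization competition: CIB1-GST (1 uM final) preincubated with compound 15 min at room temperature, then FITC-labeled alphaIIb peptide (100 nM final) added for another 15 min. Polarization read at Ex 480/Em 540.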
% is set by controls: 0 for no effect and ±100 for the full control effect.

| Structure (SMILES) | activity change, negative = inhibition |
| --- | --- |
| CC1(C)CC[C@]2(C(=O)O[C@@H]3O[C@H](CO[C@@H]4O[C@H](CO)[C@@H](O)[C@H](O)[C@H]4O[C@@H]4O[C@H](CO)[C@@H](O)[C@H](O)[C@H]4O)[C@@H](O)[C@H](O[C@@H]4O[C@H](CO)[C@@H](O)[C@H](O)[C@H]4O)[C@H]3O)CC[C@]3(C)C(=CCC4[C@@]5(C)CC[C@@H](O)[C@@](C)(C(=O)O[C@@H]6O[C@H](CO)[C@@H](O)[C@H](O)[C@H]6O)C5CC[C@]43C)[C@@H]2C1 (some centres undefined) | -1.15% [at 12.4 µM] (inactive) |
| c1ccc(-c2csc(N3CCOCC3)n2)cc1 | 4.38% (inactive) |
| COC1CC(O[C@H]2CC[C@@]3(C)C(=CC[C@]4(O)C3[C@H](OC(C)=O)[C@@H](OC(=O)c3ccccc3)[C@]3(C)[C@@H](C(C)=O)CC[C@@]34O)C2)OC(C)C1OC1CC(OC)C(OC2CC(OC)C(OC3OC(C)C(OC4OC(CO)C(O)C(O)C4O)C(OC)C3O)C(C)O2)C(C)O1 (some centres undefined) | -4.32% [at 12.4 µM] (inactive) |
| CCOC(=O)C(CCc1ccccc1)NC1CSC(c2cccs2)CN(CC(=O)O)C1=O (centres undefined) | 1.65% (inactive) |
| Cc1cc(Nc2ncc3cc(-c4c(Cl)cccc4Cl)c(=O)n(C)c3n2)ccc1F | -3.79% (inactive) |
| CC(=O)N1CCN(C(=O)Cc2ccc(Nc3ncc(F)c(Nc4ccc(C(=O)Nc5ccccc5Cl)cc4)n3)cc2)CC1 | 3.93% (inactive) |
| C[C@@H]1CCC2C(C)(C)[C@H](O)CC[C@]2(C)[C@@]12Cc1c(O)cc3c(c1O2)CNC3=O (some centres undefined) | -5.39% [at 57.7 µM] (inactive) |
| CCOCCn1nc(CC)c2nc(N3CCC(C(=O)O)CC3)nc(Nc3cc(C)ccn3)c21 | -11.9% (inactive) |
| C=CC1C(OC2OC(CO)C(O)C(O)C2O)OC=C2C(=O)N3C(C(=O)O)Cc4c([nH]c5ccccc45)C3CC21 (centres undefined) | -0.718% [at 57.7 µM] (inactive) |
| Cn1cc(S(=O)(=O)c2ccc(Cl)cc2)c2cccc(N3CCNCC3)c21 | -9% (inactive) |
| CC1=CC(=O)CC(C)(C)[C@H]1/C=C/C(CO)O[C@@H]1O[C@H](CO)[C@@H](O)[C@H](O)[C@H]1O (some centres undefined) | -0.0888% [at 57.7 µM] (inactive) |
| CC(C)=CC/C=C(\C)[C@H]1CC[C@]2(C)[C@@H]1[C@H](O)C[C@@H]1[C@@]3(C)CC[C@H](O)C(C)(C)[C@@H]3[C@@H](O[C@@H]3O[C@H](CO)[C@@H](O)[C@H](O)[C@H]3O)C[C@]12C | -0.3% (inactive) |
| COC(=O)C(C)C1CCC2(C)C(=O)C=CC(C)(O)C2C1O (centres undefined) | 3.15% (inactive) |
| CC1(C)CCC2(C(=O)OC3OC(CO)C(O)C(O)C3O)CCC3(C)C(=CCC4C5(C)CCC(OC6OC(C(=O)O)C(OC7OC(CO)C(O)C(O)C7O)C(OC7OC(CO)C(O)C(O)C7O)C6O)C(C)(C)C5CCC43C)C2C1 (centres undefined) | -4.6% [at 30.2 µM] (inactive) |
| CC1(C)CCC2(C(=O)OC3OCC(O)C(O)C3O)CCC3(C)C(=CCC4C5(C)CC(O)C(OC6OC(COC7OCC(O)C(O)C7O)C(O)C(O)C6O)C(C)(C)C5CCC43C)C2C1 (centres undefined) | -1.91% [at 30.2 µM] (inactive) |
| C=C(C)[C@@H]1CC[C@]2(C)CC[C@]3(C)[C@H](CC[C@@H]4[C@@]5(C)CC[C@@H](O)C(C)(C)[C@@H]5CC[C@]43C)[C@@H]12 | 3.31% [at 57.7 µM] (inactive) |
| CC1=CC(=O)[C@]2(O[C@@H]3O[C@@H](C)[C@H](O)[C@@H](O)[C@H]3OC(=O)/C=C/c3ccccc3)C=CO[C@@H](O[C@@H]3O[C@H](CO)[C@@H](O)[C@H](O)[C@H]3O)[C@H]12 | -4% [at 30.2 µM] (inactive) |
| COc1ccc(-c2c(-c3cc(C(=O)O)ccn3)ncn2C)cc1 | -10.8% (inactive) |
| COc1c2cc(c(O)c1OC)-c1cc(ccc1O)CCC(O)CCCC2 (centres undefined) | -1.15% [at 57.7 µM] (inactive) |
| CC1NC(=O)CCCNC(=O)C(Cc2c[nH]c3ccccc23)NC(=O)C(C)NC(=O)C(C(C)C)NC(=O)C(C(C)c2ccccc2)NC(=O)C(C(C)C)NC1=O (stereo not drawn) (cyclo([GABA]AV[ξPhe(βξ-Me)]VAW); configuration not given here) | -3.31% [at 30.2 µM] (inactive) |

| Structure (SMILES) | activity change, negative = inhibition |
| --- | --- |
| C[C@@H]1O[C@@H](O[C@H]2[C@@H]3C=CO[C@@H](O[C@@H]4O[C@H](CO)[C@@H](O)[C@H](O)[C@H]4O)[C@@H]3[C@@]3(CO)O[C@@H]23)[C@H](OC(=O)/C=C/c2ccccc2)[C@H](O)[C@H]1O | -8.57% [at 30.2 µM] (inactive) |
| Cc1ccc(-c2ccc3ncc4c(c3n2)n(C2CCN(C(=O)[C@H](C)O)CC2)c(=O)n4C)cn1 | 0.0499% (inactive) |
| Cc1nc2sc(C(=O)NCc3ccncc3)c(N)c2c(C)c1Cl | -4.14% (inactive) |
| CC1OC(OC2CCC3(C)C(CCC4(C)C3CC=C3C5CC(C)(C)CCC5(C(=O)OC5OC(CO)C(O)C(O)C5O)CCC34C(=O)O)C2(C)C)C(O)C(O)C1O (centres undefined) | 3.19% [at 30.2 µM] (inactive) |
| O=C(Nc1nc2ccccc2n1CCc1ccccc1)c1ccccc1 | -2.27% (inactive) |
| Cc1cc2c(F)c(Oc3ncnn4cc(OCC(C)O)c(C)c34)ccc2[nH]1 (centres undefined) | -7.54% (inactive) |
| CCC(O)(C(=O)OCc1ccccc1NC(=O)CCC(=O)O)C(C)O (centres undefined) | -1.78% [at 57.7 µM] (inactive) |
| CC1(C)CC[C@]2(CO[C@@H]3O[C@H](CO)[C@@H](O)[C@H](O)[C@H]3O)[C@@H](O)C[C@]3(C)C(=CCC4[C@@]5(C)CC[C@H](O[C@@H]6O[C@H](CO[C@@H]7O[C@H](CO[C@@H]8OC[C@@H](O)[C@H](O)[C@H]8O)[C@@H](O)[C@H](O)[C@H]7O)[C@@H](O)[C@H](O)[C@H]6O)C(C)(C)C5CC[C@]43C)[C@@H]2C1 (some centres undefined) | -5.87% [at 30.2 µM] (inactive) |
| C[C@@H]1O[C@@H](OC[C@H]2O[C@@H](Oc3cc(O)cc4c3C(=O)C(O)(Cc3ccc(O)cc3)O4)[C@H](O)[C@@H](O)[C@@H]2O)[C@H](O)[C@H](O)[C@H]1O (some centres undefined) | 0.0107% [at 30.2 µM] (inactive) |
| CC(Oc1cc(-n2cnc3ccc(CN4CCN(C)CC4)cc32)sc1C(N)=O)c1ccccc1C(F)(F)F (centres undefined) | -1.08% (inactive) |
| COc1ccccc1Oc1ccc(N(Cc2cccnc2)S(=O)(=O)CC(F)(F)F)cc1 | 1.63% (inactive) |
| CC1CCCCN1S(=O)(=O)c1ccc(N2CCCC2=O)cc1 (centres undefined) | 3.67% (inactive) |
| C=C1C(OC2OCC(O)C(O)C2O)CC2C(C)(C)C(O)CCC2(C)C1CC/C(C)=C\CO (centres undefined) | 1.93% [at 57.7 µM] (inactive) |
| O=C(c1ccc2nccnc2c1)N1CCCCC1 | -4.02% (inactive) |
| CC(C)=CCC/C(C)=C/CCC1(C)Oc2c(c(O)cc3c2CN(C(CCC(=O)O)C(=O)O)C3=O)CC1O (centres undefined) | -1.16% [at 57.7 µM] (inactive) |
| C=C1C(=O)O[C@H](CCC)[C@H]1C(=O)O | 3.45% (inactive) |
| C#CC[C@H](c1nc2cc(Cl)ccc2c(=O)n1Nc1ccccc1)N(CCCN)C(=O)c1cccc(Cl)c1F | 0.94% (inactive) |
| C/C=C/C(O)C1OC(=O)CC1Nc1ccc(C(=O)O)cc1 (centres undefined) | 5.64% (inactive) |
| C[C@H](Oc1ccc(S(C)(=O)=O)cc1C(=O)N1CCN(c2ncc(C(F)(F)F)cc2F)CC1)C(F)(F)F | -3.25% (inactive) |
